# Assay results taken from PubChem BioAssay (EPA / NIEHS).
# Records with an inconclusive call do not appear. Calls of active or inactive are those of the source. How the source made its calls, unless noted: active means hit-call score of the fitted dose curve at least 0.9, where 1 is the maximum; inconclusive means response in the unintended direction; inactive means score below 0.9.
# Columns and labels:
# [1] = target: Nucleoli Translocation, AR (gene 367) (UniProt P10275); test: UPITT_HCI_U2OS_AR_TIF2_Nucleoli_Antagonist: University of Pittsburgh U2OS Androgen Receptor-Transcriptional Intermediary Factor 2 (AR-TIF2) Antagonism High Content Imaging Assay for Nucleoli Translocation (AID 2283997)
# Procedure, shortened: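 U2OS cells expressing RFP-tagged human AR and GFP-tagged TIF2 were imaged by high-content fluorescence microscopy for red AR signal in the nucleolar region. Compounds were screened at 20 uM final (0.2% DMSO), with activity fitted relative to DHT as baseline.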
# [2] = target: Ratio of Nucleoli Translocation and Cytoplasm, AR (gene 367) (UniProt P10275); test: UPITT_HCI_U2OS_AR_TIF2_Nucleoli_Cytoplasm_Ratio_Antagonist: University of Pittsburgh U2OS Androgen Receptor-Transcriptional Intermediary Factor 2 (AR-TIF2) Antagonism High Content Imaging Assay for Ratio of Nucleoli Translocation and Cytoplasm (AID 2283999);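 further: antagonists lower the DHT-driven ratio of nucleolar to cytoplasmic red signal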
# Procedure, shortened: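 Human osteosarcoma U2OS line, AR fused to RFP, coactivator TIF2 fused to GFP. Cpds 20 uM final, 0.2% DMSO (screen); 0.195–50 uM final, 0.5% DMSO (CRC). Endpoint: nucleoli/cytoplasm red signal ratio, DHT as baseline, loss-of-signal antagonist mode.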
# DIO1 (gene 1733) = test: CCTE_GLTED_hDIO1: CCTE's human Deiodinase 1 (DIO1) Inhibition Assay, Great Lakes Toxicology and Ecology Division (GLTED) Lab (AID 2283987);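 further: isolated human DIO1 enzyme in a cell-free setup rather than cells; enzyme activity read as free iodide liberated from substrate via Sandell-Kolthoff colorimetry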
# Procedure, shortened: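 Inhibition read as reduced iodide release: after 3 h of human DIO1 with chemical, free iodide is quantified colorimetrically (Sandell-Kolthoff cerium/arsenic reaction). Triplicate plates, DMSO baseline.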
# [3] = target: Ratio of Nucleoli Translocation and Cytoplasm, AR (gene 367) (UniProt P10275); test: UPITT_HCI_U2OS_AR_TIF2_Nucleoli_Cytoplasm_Ratio_Agonist: University of Pittsburgh U2OS Androgen Receptor-Transcriptional Intermediary Factor 2 (AR-TIF2) Agonism High Content Imaging Assay for Ratio of Nucleoli Translocation and Cytoplasm (AID 2284000);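 further: hits raise the red nucleolar to cytoplasm ratio above vehicle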
# Procedure, shortened: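 U2OS cells expressing RFP-tagged human AR and GFP-tagged TIF2 were imaged by high-content fluorescence microscopy. The endpoint is the ratio of nucleolar to cytoplasmic red fluorescence, fitted for gain of signal relative to DMSO. Concentration-response spanned 0.195 to 50 uM final (0.5% DMSO).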
# [4] = CCTE_Shafer_MEA_acute_spike_number: CCTE's Neural Acute Assay for Total Number of Spikes, Shafer Lab (AID 2284008; active means hit-call score of the fitted dose curve at least 0.9, where 1 is the maximum; inactive means score below 0.9)
# Procedure, shortened: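 Total spike count from 40 min recordings before and during compound exposure (0.03-40 uM), given as per-well percent change. Cortical cultures from rat, DIV 13 or 15, 37 C; adaptive detection threshold 8x rms noise.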
# [5] = CCTE_Shafer_MEA_acute_firing_rate_mean: CCTE's Neural Acute Assay for Mean Firing Rate, Shafer Lab (AID 2284009; active means hit-call score of the fitted dose curve at least 0.9, where 1 is the maximum; inactive means score below 0.9;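 further: analyzed for loss of signal so actives lower firing rate relative to DMSO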)
# Procedure, shortened: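 Read-out: well-mean spike rate (spikes/recording length/electrodes), % change from 40 min pre-dose baseline to 40 min with compound. Rat cortical cultures, DIV 13 or 15, 37 C; 0.03-40 uM; DMSO as negative control.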
# [6] = target: Nucleoli Translocation, AR (gene 367) (UniProt P10275); test: UPITT_HCI_U2OS_AR_TIF2_Nucleoli_Agonist: University of Pittsburgh U2OS Androgen Receptor-Transcriptional Intermediary Factor 2 (AR-TIF2) Agonism High Content Imaging Assay for Nucleoli Translocation (AID 2283998)
# Procedure, shortened: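 Nucleolar translocation of AR-RFP, with TIF2-GFP coexpressed in human osteosarcoma U2OS, imaged by high-content fluorescence. Compounds tested singly at 20 uM final, confirmed in triplicate, then titrated 0.195–50 uM final; gain-of-signal relative to DMSO.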
# Nucleoli Translocation, AR (gene 367), sequence (P10275 whole entry, looked up): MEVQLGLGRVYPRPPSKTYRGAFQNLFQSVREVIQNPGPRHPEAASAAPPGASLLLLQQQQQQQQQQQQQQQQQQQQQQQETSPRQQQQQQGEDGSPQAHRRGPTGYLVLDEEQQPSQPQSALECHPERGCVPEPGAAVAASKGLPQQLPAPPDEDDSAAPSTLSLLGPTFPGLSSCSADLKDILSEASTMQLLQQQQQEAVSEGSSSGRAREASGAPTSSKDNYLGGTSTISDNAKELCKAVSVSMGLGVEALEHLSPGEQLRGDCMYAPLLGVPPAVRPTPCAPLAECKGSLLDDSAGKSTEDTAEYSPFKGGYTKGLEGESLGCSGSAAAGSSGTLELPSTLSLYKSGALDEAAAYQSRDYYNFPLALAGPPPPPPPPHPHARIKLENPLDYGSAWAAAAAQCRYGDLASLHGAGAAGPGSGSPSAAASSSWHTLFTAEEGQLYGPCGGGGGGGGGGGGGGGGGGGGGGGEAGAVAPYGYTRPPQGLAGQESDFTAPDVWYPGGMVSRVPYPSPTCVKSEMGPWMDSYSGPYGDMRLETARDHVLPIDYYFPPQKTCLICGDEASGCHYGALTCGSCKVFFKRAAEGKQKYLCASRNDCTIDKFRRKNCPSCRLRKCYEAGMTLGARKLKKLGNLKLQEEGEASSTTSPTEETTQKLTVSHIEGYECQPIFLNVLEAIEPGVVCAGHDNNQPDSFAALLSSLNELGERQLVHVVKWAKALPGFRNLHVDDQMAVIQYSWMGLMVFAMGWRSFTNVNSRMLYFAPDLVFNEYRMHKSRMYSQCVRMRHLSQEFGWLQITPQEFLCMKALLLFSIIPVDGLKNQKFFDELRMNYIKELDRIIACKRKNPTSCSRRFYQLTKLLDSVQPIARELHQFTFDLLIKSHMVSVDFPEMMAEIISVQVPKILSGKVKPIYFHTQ
# Ratio of Nucleoli Translocation and Cytoplasm, AR (gene 367), sequence (P10275 whole entry, looked up, the tested form may be a part): as the sequence (P10275 whole entry, looked up) above
smiles,measurement,setting,value
CCCc1ccc(OC)cc1,outcome,[1],inactive
same,outcome,[2],inactive
CCCCCCCC/C=C\CCCCCCCC(=O)O,AC50,DIO1 (gene 1733),74 µM (active)
CC(C)c1ccc2c(C(C)C)cc(C(C)C)c(S(=O)(=O)O)c2c1,outcome,[1],inactive
same,outcome,[3],inactive
CCO[Si](C)(OCC)OCC,outcome,[4],inactive
same,outcome,[5],inactive
CCCCC(CC)COCC1CO1 (centres undefined),outcome,[4],inactive
same,outcome,[5],inactive
CN1C(=O)N(C)C(O)C1O (centres undefined),outcome,[4],inactive
same,outcome,[5],inactive
O=c1cc(-c2ccccc2)oc2ccccc12,AC50,[1],21.9 µM (active)
same,outcome,[6],inactive
same,AC50,[2],10.5 µM (active)
